Assay results: PubChem BioAssay (NCI)
The panel holds about 83,000 compounds, 20% with a hit somewhere; the sample as a whole holds those more often.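 A percent growth of 40 corresponds to 60% growth inhibition; 0 means no net growth; -100 means all cells died. Active threshold: below 10.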 Calls of active or inactive are those of the source.

What follows are compounds tested on UO-31 renal (assay: NCI-60 one-dose screen, 48 h (100 = growth as untreated, 0 = no growth, -100 = all killed)). Conditions: 10 µM unless noted.
Procedure: Growth inhibition of the UO-31 human tumor cell line is measured as a screen for anti-cancer activity. Cells are grown in 96 well plates and exposed to the test compound for 48 hours. Compounds are tested at a single concentration, which is 10^-5 M for most compounds. The reported endpoint is percent growth (GI% or GIPRCNT), where numbers from 0 - 100% represent growth inhibition, and numbers from -100% - 0 represent cell death. For example, a value of 40 represents 60% growth inhibition. A value of 0 means no net growth occurred over the course of the experiment. A value of -40 indicates 40% of cells at the beginning of the experiment died by the end of the experiment. A value of -100 means all cells are dead at the end of the experiment.
NCI-60 Human Tumor Cell Lines Screen was performed using the standard one-dose NCI protocol, which is described in more detail at https://dtp.cancer.gov/discovery_development/nci-60/default.htm.
Compounds with GIPRCNT values below 10 were considered active. Activity score was based on GIPRCNT using the following formula: […]
Score is 0 for GIPRCNT values of 100 or above, 50 for GIPRCNT values of 0, and 100 for GIPRCNT values of -100.
With `COc1ccc(-c2nc(N/N=C/c3cccc(O)c3)nc(N3CCOCC3)c2C#N)cc1` the growth was 34.4% (inactive).
With `CCCCN(CCCC)CCc1c(C)cc(C)c(CCN(CCCC)CCCC)c1O` the growth was 28.4% (inactive).
With `O=C(CNCCO)Nc1ccc2ncnc(Nc3ccc(OCc4cccc(F)c4)c(Cl)c3)c2c1` the growth was 50.1% (inactive).
With `O=C(Nc1ccc(Nc2ncccn2)cc1)NC1C=c2ccccc2=CC1` (stereo not given) the growth was 80.5% (inactive).
In the case of `CC(C)(C)OC(=O)N1CCN(c2ccc(N)cc2)C(=O)C1`, the growth is reported as 87.4% (inactive).
In the case of `CCN(CC)CCCC(C)Nc1cc(-c2cccc(OC(F)(F)F)c2)nc2ccc(N3CCCC3)cc12` (stereo not given), the growth is reported as 23.7% (inactive).
With `CCn1cc(C2NC(=O)c3ccccc3N2)c2cccc(C)c21` (stereo not given) the growth was 38.7% (inactive).
For `O=C(N/N=C/c1cccc(O)c1)c1ccccc1Nc1cccc(C(F)(F)F)c1`, the growth was 58% (inactive).
In the case of `Fc1ccc(C2CC(c3cccc(Nc4ccncc4)c3)=NN2c2ccccc2)cc1` (stereo not given), the growth is reported as 62.8% (inactive).
For `COc1ccncc1C#Cc1cncc(C(=O)Nc2ccc(CN3CCN(C)CC3)c(C(F)(F)F)c2)c1`, the growth was 11.7% (inactive).
`CCCCOc1ccc(/C=N/Nc2cc(C)nc3ccc(Cl)cc23)cc1` was tested, and the growth was -96.1% (active).
With `COc1ccc(C(O)c2cc3c(N)c(C(=O)Nc4ccc(Cl)cc4)sc3nc2C)cc1` (stereo not given) the growth was 37% (inactive).
For `NNC(=O)/C(=C\c1ccc([N+](=O)[O-])cc1)CC(=O)c1ccc(Cl)c(Cl)c1`, the growth was 58.6% (inactive).
For `CC(=O)c1c[nH]c2ccc(-c3ccnc(Nc4ccc(NC(=O)C5CCCC5)c(CN5CCOCC5)c4)n3)cc12`, the growth was 2.12% (active).
In the case of `CC1(C)CCCN1CCCN1c2ccccc2Sc2ccc(Cl)cc21`, the growth is reported as 42.3% (inactive).
In the case of `C#Cc1cccc(NC(=O)Nc2ccc(NC(=O)CCl)cc2)c1`, the growth is reported as -97.4% [8.25 µM] (active).
In the case of `COc1cc(C(=O)/C=C/c2c(C)n([O-])c3ccc(Cl)cc3[n+]2=O)cc(OC)c1OC`, the growth is reported as 43% (inactive).
In the case of `Cc1ccc(C(=O)Nc2ccccc2C(=O)N/N=C(\c2ccccc2)c2ccccn2)cc1`, the growth is reported as 3.57% (active).
For `O=C(O)c1ccc[n+](CC(=O)N2CCN(c3cc4c(cc3F)c(=O)c(C(=O)O)cn4C3CC3)CC2)c1`, the growth was 71.8% (inactive).
In the case of `COc1ccc(/C=C2\COc3ccc(-c4ccccc4)cc3C2=O)cc1O`, the growth is reported as 40.6% (inactive).
For `COc1nc(N)nc(-n2c(-c3ccc(C)cc3)nc3ccccc32)c1NCc1ccc(C)cc1`, the growth was 59.9% (inactive).
`C[C@H]1[C@H](C)CC[C@]2(CO)CC[C@]3(C)C(=CC[C@@H]4[C@@]5(C)Cc6c([nH]c7ccccc67)C(C)(C)[C@@H]5CC[C@]43C)[C@H]12` was tested, and the growth was 74.3% (inactive).
For `CCOC(=O)c1ccc(Nc2ccnc(SCC(=O)c3ccc(C#N)cc3)n2)cc1`, the growth was 48% (inactive).
For `O=C(O)CNC(=O)CN1C(=O)c2ccccc2C1=O`, the growth was 86.3% (inactive).
For `CN(Cc1ccccc1)c1nc(Cl)c(C2CC(c3ccc(Cl)cc3)=Cc3[nH][nH]c(=O)c32)s1` (stereo not given), the growth was 69.2% (inactive).
`Cc1c2c(cc[n+]1Cc1ccccc1)c1ccc(OCC3CCCCC3)cc1n2CC1CCCCC1` was tested, and the growth was -93.1% (active).
In the case of `COc1cc(/C=N/NC(=O)c2ccccc2Nc2cccc(C(F)(F)F)c2)ccc1O`, the growth is reported as 74.8% (inactive).
`COc1cc2oc(-c3cccc(C(=O)Nc4ccc(Cl)cc4)c3)cc(=O)c2c(OC)c1OC` was tested, and the growth was 23.2% (inactive).
For `CC1=CC2(C)/C=C(C)/C=C\CC(O)/C=C3/C=CC(=C4C(=O)OC2(CC1C)C4=O)OC3` (stereo not given), the growth was -53% (active).
In the case of `O=CNc1cc(Cl)cc(Cl)c1`, the growth is reported as 90.1% (inactive).
`CCCCCCCCN1C(=O)/C(=c2\sc3n(c2=O)C2C(NN=3)N(CC)C(=O)N2CC)c2ccccc21` (stereo not given) was tested, and the growth was 66.8% (inactive).
In the case of `COc1cc(/C=C/C(=O)c2ccc(Nc3ncnc4ccccc34)cc2)cc(OC)c1`, the growth is reported as 51.2% (inactive).
In the case of `CCN(CC)S(=O)(=O)c1cccc([N+](=O)[O-])c1`, the growth is reported as 82.6% (inactive).
With `S=c1[nH]cccc1-c1nnc2n1Nc1nc3ccc(Cl)cc3cc1CS2` the growth was 79.6% (inactive).
For `COC(=O)Nc1ccc(NC(=O)OC)cc1`, the growth was 87.6% (inactive).
`Cc1[nH]c(C(=O)Nc2ccccc2OCc2cccc(C(=O)NCCN)c2)c(Cl)c1Cl` was tested, and the growth was 75% (inactive).
In the case of `COc1ccc(C2CC(c3cccc(Nc4ccncc4)c3)=NN2c2cc(Cl)cc(Cl)c2)cc1` (stereo not given), the growth is reported as 53.7% (inactive).
With `CCCCCOc1ccc(/C=N/Nc2cc(C)nc3ccc(Br)cc23)cc1` the growth was -94.1% (active).
In the case of `CCCC/C(=N\N=C(N)N)c1ccc(F)cc1`, the growth is reported as 45.3% (inactive).
With `CCc1c(Nc2ccc(C)cc2)[nH]c(N)nc1=S` the growth was 91.5% (inactive).
